Measured values taken from PubChem BioAssay.
Calls of active or inactive are those of the source.

Columns and labels:
[1] = binders of probe aFSTL3 on microarray, primary screen, stem cell growth factor project, biochemical, small-molecule microarray, fluorescence 635/667 (AID 1064); conditions: higher = more signal;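 further: measures binding of the biotinylated anti-FSTL3 antibody to printed compounds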
[2] = binders from COS7 lysate, DM2A8 probe, primary screen, torsin A project, cell lysate, small-molecule microarray, fluorescence 635/667 (AID 1065); conditions: higher = more signal, COS7 lysate expressing mutant human TOR1A
[3] = binders of probe aFGF2 on microarray, primary screen, stem cell growth factor project, biochemical, small-molecule microarray, fluorescence 635/667 (AID 1067); conditions: higher = more signal;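 further: measures binding of biotinylated aFGF2 protein to printed compounds on slides; z-score merges feature fluorescence and signal-to-noise across triplicate slides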
[4] = binders of probe aFGF10 on microarray, primary screen, stem cell growth factor project, biochemical, small-molecule microarray, fluorescence 635/667 (AID 1071); conditions: higher = more signal;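 further: score merges 667 nm spot intensity and signal to noise from triplicate slides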
[5] = molecular target: Neurogenic locus notch homolog protein 2 (Homo sapiens) (UniProt Q04721); experiment: Notch2 binders on small-molecule microarrays, primary screen, biochemical, small-molecule microarray, 635 nm fluorescence, stem cell growth factors (AID 1073); conditions: Notch2 binding, higher = more signal
Chain of Neurogenic locus notch homolog protein 2 (Homo sapiens) (Q04721 whole entry, looked up, canonical isoform): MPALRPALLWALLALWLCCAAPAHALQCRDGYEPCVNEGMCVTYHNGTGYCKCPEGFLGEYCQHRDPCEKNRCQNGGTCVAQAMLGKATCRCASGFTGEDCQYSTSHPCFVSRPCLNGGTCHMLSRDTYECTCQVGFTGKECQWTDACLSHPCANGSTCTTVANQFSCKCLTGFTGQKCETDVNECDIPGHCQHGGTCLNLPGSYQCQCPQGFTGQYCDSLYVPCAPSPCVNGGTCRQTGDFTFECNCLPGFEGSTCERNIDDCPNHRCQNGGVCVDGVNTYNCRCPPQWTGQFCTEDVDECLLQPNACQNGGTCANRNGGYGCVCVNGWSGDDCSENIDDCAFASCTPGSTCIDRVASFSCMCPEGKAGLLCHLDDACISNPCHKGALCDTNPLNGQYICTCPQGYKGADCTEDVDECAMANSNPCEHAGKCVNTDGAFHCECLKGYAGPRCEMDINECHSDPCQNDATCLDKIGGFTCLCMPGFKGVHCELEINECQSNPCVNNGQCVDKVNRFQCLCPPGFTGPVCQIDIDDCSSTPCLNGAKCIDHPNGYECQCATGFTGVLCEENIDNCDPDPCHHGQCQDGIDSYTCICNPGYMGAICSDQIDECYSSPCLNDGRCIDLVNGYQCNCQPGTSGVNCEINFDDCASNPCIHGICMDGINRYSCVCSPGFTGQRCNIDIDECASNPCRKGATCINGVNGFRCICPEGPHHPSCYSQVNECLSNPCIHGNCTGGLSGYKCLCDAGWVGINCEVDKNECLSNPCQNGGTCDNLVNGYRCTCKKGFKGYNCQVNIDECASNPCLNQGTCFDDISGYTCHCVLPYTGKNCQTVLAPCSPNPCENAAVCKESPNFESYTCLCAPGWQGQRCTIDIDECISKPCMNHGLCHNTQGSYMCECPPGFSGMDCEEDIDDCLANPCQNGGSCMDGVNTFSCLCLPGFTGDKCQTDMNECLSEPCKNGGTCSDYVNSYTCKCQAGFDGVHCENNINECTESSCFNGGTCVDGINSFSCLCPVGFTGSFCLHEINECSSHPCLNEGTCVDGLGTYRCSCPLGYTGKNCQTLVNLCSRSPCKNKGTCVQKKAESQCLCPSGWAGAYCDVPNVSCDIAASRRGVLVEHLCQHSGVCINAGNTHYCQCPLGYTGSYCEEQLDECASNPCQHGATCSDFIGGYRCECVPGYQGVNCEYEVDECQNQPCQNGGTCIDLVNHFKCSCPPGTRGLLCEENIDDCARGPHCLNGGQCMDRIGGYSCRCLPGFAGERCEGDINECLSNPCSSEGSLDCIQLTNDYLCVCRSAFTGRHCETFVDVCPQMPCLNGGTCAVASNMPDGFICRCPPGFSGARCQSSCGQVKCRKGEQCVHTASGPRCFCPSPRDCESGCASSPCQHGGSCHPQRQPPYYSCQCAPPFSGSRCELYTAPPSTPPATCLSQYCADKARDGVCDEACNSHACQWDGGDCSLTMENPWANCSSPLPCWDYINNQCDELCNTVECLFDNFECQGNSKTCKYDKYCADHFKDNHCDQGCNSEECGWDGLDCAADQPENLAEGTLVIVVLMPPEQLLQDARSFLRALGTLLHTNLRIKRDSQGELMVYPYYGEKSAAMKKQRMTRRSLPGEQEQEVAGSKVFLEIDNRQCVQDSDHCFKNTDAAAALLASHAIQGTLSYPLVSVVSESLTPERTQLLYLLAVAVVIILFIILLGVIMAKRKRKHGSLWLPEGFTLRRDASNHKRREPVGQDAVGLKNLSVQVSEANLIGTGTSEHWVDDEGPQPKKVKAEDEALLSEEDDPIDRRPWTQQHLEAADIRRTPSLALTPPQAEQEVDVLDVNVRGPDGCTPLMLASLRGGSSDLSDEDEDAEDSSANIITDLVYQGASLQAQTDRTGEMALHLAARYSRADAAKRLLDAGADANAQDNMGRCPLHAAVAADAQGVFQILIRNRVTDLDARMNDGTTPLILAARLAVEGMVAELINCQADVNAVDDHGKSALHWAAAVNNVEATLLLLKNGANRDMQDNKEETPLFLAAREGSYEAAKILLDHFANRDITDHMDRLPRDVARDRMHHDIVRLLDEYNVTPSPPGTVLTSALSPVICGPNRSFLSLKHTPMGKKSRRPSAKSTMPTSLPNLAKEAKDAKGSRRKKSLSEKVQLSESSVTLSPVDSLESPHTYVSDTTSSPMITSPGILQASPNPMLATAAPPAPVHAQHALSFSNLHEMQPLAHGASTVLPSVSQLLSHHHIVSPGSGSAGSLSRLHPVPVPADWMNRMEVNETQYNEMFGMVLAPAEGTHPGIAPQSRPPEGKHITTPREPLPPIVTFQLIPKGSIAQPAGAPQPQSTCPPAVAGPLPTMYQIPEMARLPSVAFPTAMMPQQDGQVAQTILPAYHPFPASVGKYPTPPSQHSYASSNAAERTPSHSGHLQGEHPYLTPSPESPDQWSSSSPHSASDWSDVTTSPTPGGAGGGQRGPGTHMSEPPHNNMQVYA

[6] = molecular target: Pro-neuregulin-1, membrane-bound isoform (Homo sapiens) (UniProt Q02297); experiment: NRG1 binders on small-molecule microarrays, primary screen, psychiatric disease protein project, biochemical, small-molecule microarray, fluorescence 635/667 (AID 1075); conditions: NRG1 binding, 635 nm fluorescence, higher = more signal;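 further: score combines 667 nm spot fluorescence with signal to noise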
Chain of Pro-neuregulin-1, membrane-bound isoform (Homo sapiens) (Q02297 whole entry, looked up, the tested form may be a part, canonical isoform): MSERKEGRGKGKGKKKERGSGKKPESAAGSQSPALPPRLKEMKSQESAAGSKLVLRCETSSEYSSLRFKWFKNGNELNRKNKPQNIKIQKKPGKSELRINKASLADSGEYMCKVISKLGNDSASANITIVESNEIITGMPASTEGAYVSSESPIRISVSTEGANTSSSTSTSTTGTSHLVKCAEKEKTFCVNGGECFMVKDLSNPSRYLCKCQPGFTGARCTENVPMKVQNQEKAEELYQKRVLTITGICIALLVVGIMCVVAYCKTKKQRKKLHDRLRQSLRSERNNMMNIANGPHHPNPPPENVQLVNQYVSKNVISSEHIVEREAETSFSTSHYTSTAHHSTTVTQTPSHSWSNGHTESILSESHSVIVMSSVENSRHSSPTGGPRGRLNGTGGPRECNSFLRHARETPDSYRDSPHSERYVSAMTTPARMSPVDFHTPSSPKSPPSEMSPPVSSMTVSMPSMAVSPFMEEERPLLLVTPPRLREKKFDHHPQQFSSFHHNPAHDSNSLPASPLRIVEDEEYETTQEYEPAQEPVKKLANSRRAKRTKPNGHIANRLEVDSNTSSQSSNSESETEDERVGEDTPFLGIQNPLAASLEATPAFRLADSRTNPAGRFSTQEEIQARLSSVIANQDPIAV

[7] = system: Neuregulin-1 EGF-like domain; experiment: binders of neuregulin-1 EGF-like domain, primary screen, biochemical, small-molecule microarray, 635 nm fluorescence (AID 1081); conditions: small-molecule microarray binding, higher = more signal;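 further: binding of the protein to compounds printed on small-molecule microarray slides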
[8] = FRG1 promoter luciferase signal modulators, primary screen, FRG1 inhibition for FSHD, cell-based, C2C12 myotubes, firefly/Renilla luciferase, luminescence (AID 1084); conditions: higher = more signal, called active from +8 up or from −8 down
[9] = binders of probe aFST on microarray, primary screen, stem cell growth factor project, biochemical, small-molecule microarray, fluorescence 635/667 (AID 1086); conditions: higher = more signal;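 further: score merges 667 nm fluorescence with signal-to-noise of each printed compound spot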
[10] = binders of probe aHhip on microarray, primary screen, stem cell growth factor project, biochemical, small-molecule microarray, fluorescence 635/667 (AID 1087); conditions: higher = more signal;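 further: score merges spot fluorescence at 667nm with spot signal to noise ratio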

Structure (SMILES) | composite z-score [1] | composite z-score [2] | composite z-score [3] | composite z-score [4] | composite z-score [5] | composite z-score [6] | composite z-score [7] | z-score [8] | composite z-score [9] | composite z-score [10]
CC(C)NC(=O)[C@@]1(Cc2ccccc2I)c2ccccc2C(=O)N(Cc2ccccc2)[C@H]1c1ccc(CO)cc1 | 0.0478 | 0.613 | -0.017 | 0.554 | 0.787 | 1.38 | 0.986 | -2.91 (inactive) | 0.612 | 0.0401
CN1C(=O)C2C(C1=O)C1C=C(CCCO)C2C(c2cccs2)N1C (stereo not given) | -0.855 | 1.65 | -0.2 | 0.524 | -0.508 | 0.822 | 1.19 | 0.22 (inactive) | -0.225 | -0.579
C=CCNC(=O)[C@@H]1[C@H]2C(=O)O[C@H](c3ccccc3)[C@H](c3ccccc3)N2[C@H](c2ccc(O)cc2)[C@@]12C(=O)N(C(=O)OCCOC)c1ccccc12 | -0.0042 | 1.11 | -0.0434 | 0.558 | 0.369 | 1.51 | 1.23 | 0.993 (inactive) | 0.376 | -0.0994
Cc1ccc(S[C@]2(C(=O)NCC(C)C)CC(=O)N(Cc3ccccc3Cl)[C@@H]2c2ccc(CO)cc2)cc1 | 1.27 | -0.48 | -0.151 | -0.584 | -1.36 | -0.612 | -0.232 | -2.55 (inactive) | -0.982 | -0.284
COC(=O)c1c(CC[C@@H](CO)NC(=O)N[C@@H](Cc2ccccc2)Cn2cc(C3(O)CCCCC3)nn2)oc(C(C)=O)c1C(=O)OC | -0.352 | 1.02 | -0.0478 | 0.337 | 0.617 | 0.824 | 0.862 | 1.14 (inactive) | 0.439 | -0.0994
COc1cccc(C(=O)O[C@H]2CC[C@]3(C)C4=C(CCC3C2(C)C)[C@]2(C)CC[C@H]([C@H](C)CCCC(C)C)[C@@]2(C)CC4)c1 (stereo not given in full) | -0.526 | 0.0024 | -0.0425 | 0.366 | -0.87 | 0.103 | 0.181 | -1.06 (inactive) | 0.169 | 0.0722
COC(=O)[C@@]1(Cc2ccc(OC)cc2)[C@H]2c3cc(C(=O)N4CCCC4)n(Cc4ccccn4)c3C[C@H]2CN1C(=O)c1ccccc1 | 0.381 | 0.765 | 0.396 | 1.11 | 1.66 | 2.1 | 1.4 | 2.78 (inactive) | 1.01 | 0.501
C=CCC(OC(C)=O)[C@@H]1[C@@H](N(Cc2cc3ccccc3o2)C(=O)c2ccc(C)cc2)c2cc(OCCCO)ccc2N1C(=O)c1ccc2ccccc2c1 (stereo not given in full) | -0.0336 | 0.117 | -0.0785 | 0.339 | 0.112 | -0.189 | 0.38 | -2.76 (inactive) | -0.0921 | -0.201
CC(=O)NCCCC[C@@H]1NC(=O)[C@@H]2C[C@H](C(=O)NCCCCN(C)C)[C@H](c3ccc(O)cc3)N2C1=O | 0.641 | -0.241 | -0.168 | -0.971 | -1.09 | -0.463 | 0.939 | -0.816 (inactive) | -0.0292 | 0.0373
Cc1ccc(S[C@]2(C(=O)NCc3ccccc3)CC(=O)N(Cc3ccccc3Cl)[C@@H]2c2ccc(CO)cc2I)cc1 | 0.715 | -1.06 | -0.104 | -0.638 | -0.848 | 0.288 | 0.539 | -0.0143 (inactive) | -0.319 | -0.0645
COC(=O)[C@@]1(Cc2ccccc2)N=C(c2ccc(OCCCO)cc2)O[C@H]1c1ccccc1N=[N+]=[N-] | 0.454 | 2.86 | -0.0667 | 0.123 | 0.784 | 0.657 | 1.33 | 3.69 (inactive) | 0.0183 | -0.201
O=C/C=C/c1ccc2c(c1)OCO2 | -0.23 | -0.508 | -0.115 | 0.182 | -0.24 | -0.31 | 0.0106 | -0.779 (inactive) | -0.158 | 0.0821
O=C1C2C=CC(C(O)c3ccc(B(O)O)cc3)N(Nc3ccccc3)C2C(=O)N1c1ccccc1 (stereo not given) | 0.72 | 0.0762 | 0.0533 | -0.132 | 0.971 | 1.38 | -0.401 | 4.59 (inactive) | 0.302 | -0.299
[N-]=[N+]=NCc1ccccc1C[C@]1(C(=O)O)N=C(c2ccc(OCCCO)cc2)O[C@H]1c1ccccc1 | 0.32 | 0.474 | -0.0184 | 0.39 | 0.0892 | 1.09 | 0.976 | -2.33 (inactive) | 0.219 | -0.261
CC(C)CNC(=O)[C@@]1(c2ccc([N+](=O)[O-])cc2)CC(=O)N(CC23CC4CC(CC(C4)C2)C3)[C@@H]1c1ccc(CO)cc1I | 0.483 | 0.699 | -0.0226 | 0.26 | 1.34 | 0.168 | 1.29 | -1.52 (inactive) | 0.283 | -0.0994
CCCCCN1CC=CC23O[C@@H]4/C=C\CCCOC(=O)C4[C@H]2C(=O)N(CCCCCCO)[C@@H]3C1=O (stereo not given in full) | -0.19 | 0.109 | -0.103 | -0.525 | -0.774 | 0.729 | 1.28 | -1.19 (inactive) | -0.645 | -0.37
O=C1c2ccccc2[C@@]2(Cc3ccccc3N(Cc3ccccc3)C2=O)[C@H](c2ccc(CO)cc2)N1C1CCCCC1 | -0.382 | -0.832 | -0.152 | -0.0341 | -0.203 | 0.662 | 1.37 | -0.0414 (inactive) | -0.244 | -0.201
CCCCC(O)C1C=CC2C(=O)N(C3CCCCC3)C(=O)C2N1Nc1ccc(OC)cc1 (stereo not given) | -0.362 | 0.139 | -0.0056 | 0.441 | 1.45 | 1.29 | 1.13 | 0.405 (inactive) | 0.583 | 0.107
CC(C)c1ccc(NN2C(C(O)c3cccc(O)c3)C=CC3C(=O)N(c4ccccc4)C(=O)C32)cc1 (stereo not given) | 0.0067 | 0.422 | 0.0864 | 0.618 | 1.57 | 1.97 | 1.3 | -1.04 (inactive) | 1.33 | 0.122
CCOc1cc(C(O)C2C=CC3C(=O)N(c4ccccc4)C(=O)C3N2Nc2ccc([N+](=O)[O-])cc2)ccc1O (stereo not given) | -0.549 | 0.23 | 0.0139 | 0.516 | 0.796 | 0.946 | 0.943 | -0.374 (inactive) | 0.311 | -0.271
CC(C)(C)OC(=O)CC[C@@]1(C(=O)O)N=C(c2ccc(OCCCO)cc2)O[C@@H]1c1ccccc1N=[N+]=[N-] | 1.09 | 1.56 | 0.0918 | 1.11 | 0.984 | 1 | 1.15 | 6.94 (inactive) | 0.457 | -0.277
O=C1O[C@@H](c2ccccc2)[C@@H](c2ccccc2)N2[C@@H](c3ccc(O)cc3)[C@]3(C(=O)Nc4ccc(C#CC5=CCCCC5)cc43)[C@@H](C(=O)O)[C@H]12 | 0.638 | 1.56 | -0.0908 | 0.725 | 0.798 | 1.2 | 1.14 | -0.611 (inactive) | 0.437 | 0.0274
[N-]=[N+]=NCc1ccccc1C[C@]1(C(=O)NCCN2CCOCC2)N=C(c2ccc(OCCCO)cc2)O[C@H]1c1ccccc1N=[N+]=[N-] | 0.446 | 0.57 | 0.0618 | 0.855 | 1.57 | 1.6 | 1.29 | -0.653 (inactive) | 1.25 | -0.236
C=CC[C@]1(C(=O)N2CCOCC2)N=C(c2ccc(OCCCO)cc2)O[C@H]1c1ccccc1 | 0.744 | 0.905 | 0.0445 | 0.147 | 0.618 | 2.1 | 1.25 | 0.54 (inactive) | 0.374 | -0.251
CC(=O)C1=CCC(c2ccccc2)N(S(=O)(=O)c2ccc(C)cc2)C1 (stereo not given) | 0.174 | 0.453 | 0.0592 | 0.679 | 0.691 | 0.628 | 1.23 | -2.72 (inactive) | 0.57 | -0.0142
CC(C)Cc1ccc(CN2CC[C@@H](NS(=O)(=O)c3ccccc3)C2)cc1 | -0.402 | 1.96 | -0.192 | -0.188 | -1.43 | -0.163 | -0.0314 | -0.803 (inactive) | -0.459 | -0.132
COCCOC(=O)N1C(=O)[C@@]2(c3cc(C#CCC(C(=O)OC)C(=O)OC)ccc31)[C@H](c1ccc(O)cc1)N1[C@H](c3ccccc3)[C@H](c3ccccc3)OC(=O)[C@H]1[C@@H]2C(N)=O | -0.239 | 0.365 | 0.0661 | 1.11 | 1.1 | 0.328 | 1.32 | -0.4 (inactive) | 0.404 | -0.124
